In PubChem BioAssay (NCI):
About 79,000 compounds went through this panel and 15% of them were active in at least one assay; those are over-represented in the sample as a whole. Calls of active or inactive are those of the source. No stated cut-off is given here; in the data, active means growth inhibition above about 70%; inactive means the rest.

Columns and labels:
[1] = NCI Yeast Anticancer Drug Screen. Data for the rad52 strain (AID 147);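 further: 0% = growth of vehicle-treated control cultures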; conditions: S. cerevisiae rad52 mutant growth inhibition, stronger effect = higher value
How it was run: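 Screen used a yeast mutant impaired in DNA repair. After compound exposure, growth was measured. Values reflect inhibition compared with vehicle-treated cells.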

[2] = NCI Yeast Anticancer Drug Screen. Data for the wt1 strain (AID 149);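 further: 0% = growth of vehicle-treated wt1 cultures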; conditions: S. cerevisiae wt1 strain (SPY 50644) growth inhibition, stronger effect = higher value
How it was run: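 Compounds are added to wt1 yeast cultures. Growth is then measured. Inhibition is expressed relative to vehicle-treated controls.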

[3] = NCI Yeast Anticancer Drug Screen. Data for the rad50EPP+ strain (AID 151);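 further: 0% = growth of vehicle-treated control cultures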; conditions: S. cerevisiae rad50 mutant strain, stronger effect = higher value
How it was run: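 Exposing the rad50EPP+ strain to each compound, growth was compared with vehicle-only cultures to give inhibition.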

[4] = NCI Yeast Anticancer Drug Screen. Data for the mgt1 strain (AID 153); conditions: S. cerevisiae mgt1 mutant growth inhibition, stronger effect = higher value
How it was run: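 Genetically defined yeast (mgt1) treated with compound; inhibition of growth expressed against vehicle-treated controls.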

[5] = NCI Yeast Anticancer Drug Screen. Data for the rad50 strain (AID 155);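 further: 0% = growth of vehicle-only cultures of the same strain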; conditions: S. cerevisiae rad50 strain growth inhibition, stronger effect = higher value
How it was run: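 Inhibition values express reduced yeast growth in compound-treated cultures relative to vehicle-treated controls.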

[6] = NCI Yeast Anticancer Drug Screen. Data for the mec2-1 strain (AID 157); conditions: S. cerevisiae mec2-1 strain, stronger effect = higher value
How it was run: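 Readout is yeast growth inhibition, normalised to vehicle-treated controls, in the mec2-1 strain exposed to compound.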

[7] = NCI Yeast Anticancer Drug Screen. Data for the rad14 strain (AID 159);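 further: 0% = growth of vehicle-treated control cultures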; conditions: S. cerevisiae rad14 strain growth inhibition, stronger effect = higher value
How it was run: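 A mutant yeast strain defective in DNA damage repair is treated with compound; inhibition of its growth is scored against untreated, vehicle-exposed cultures.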

[8] = NCI Yeast Anticancer Drug Screen. Data for the sgs1 mgt1 strain (AID 161);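 further: 0% = growth of cultures given vehicle only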; conditions: S. cerevisiae sgs1 mgt1 strain, stronger effect = higher value
How it was run: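 Yeast cells carrying a defined DNA-repair defect were exposed to test compounds. Growth inhibition was measured relative to vehicle-treated controls.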

[9] = NCI Yeast Anticancer Drug Screen. Data for the CLN2oe strain (AID 163);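 further: 0% = growth of vehicle-only control cultures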; conditions: S. cerevisiae CLN2oe strain, stronger effect = higher value
How it was run: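 Values reflect how much compound exposure reduced yeast growth, referenced to vehicle-exposed cells. Assay organism is a strain with a defined genetic change affecting cell-cycle control.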

[10] = NCI Yeast Anticancer Drug Screen. Data for the cln2 rad14 strain (AID 165);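 further: 0% = growth equal to vehicle treated cultures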; conditions: S. cerevisiae cln2 rad14 strain, stronger effect = higher value
How it was run: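 Relative to vehicle controls, growth inhibition of compound-treated cln2 rad14 yeast was recorded.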

[11] = NCI Yeast Anticancer Drug Screen. Data for the bub3 strain (AID 167); conditions: S. cerevisiae bub3 mutant strain, stronger effect = higher value
How it was run: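 Steps: expose the mutant yeast strain to compound; grow alongside vehicle-treated cultures; measure growth; express inhibition against the vehicle cultures.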

[12] = NCI Yeast Anticancer Drug Screen. Data for the wt2 strain (AID 169);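 further: 0% = growth of vehicle-treated yeast cultures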; conditions: S. cerevisiae wt2 strain growth inhibition, stronger effect = higher value
How it was run: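 Values express reduction in yeast growth under compound treatment, referenced to vehicle-treated cells.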

[13] = NCI Yeast Anticancer Drug Screen. Data for the mlh1 strain (AID 171);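 further: 0% = growth of vehicle-treated control cultures of the same strain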; conditions: S. cerevisiae mlh1 strain growth inhibition, stronger effect = higher value
How it was run: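 Steps: expose the defined-mutant yeast strain to compound; expose a parallel culture to vehicle; measure growth; express compound effect as inhibition relative to the vehicle culture.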

[14] = NCI Yeast Anticancer Drug Screen. Data for the sgs1 strain (AID 173);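 further: 0% = growth of vehicle-only control cultures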; conditions: S. cerevisiae sgs1 mutant, stronger effect = higher value
How it was run: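 Treat defined-mutant yeast with compound; measure growth; calculate inhibition relative to vehicle-treated cells.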

[15] = NCI Yeast Anticancer Drug Screen. Data for the mlh1 rad18 strain (AID 175); conditions: S. cerevisiae mlh1 rad18 strain growth inhibition, stronger effect = higher value
How it was run: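 Test agents were incubated with a yeast strain of defined genotype (DNA damage repair defect). Inhibition of growth was derived by comparison with vehicle-exposed cultures.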

[16] = NCI Yeast Anticancer Drug Screen. Data for the rad18 strain (AID 177); conditions: S. cerevisiae rad18 mutant growth inhibition, stronger effect = higher value
How it was run: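 A genetically defined yeast mutant impaired in DNA damage repair was treated with test compounds, then its growth was measured against cultures receiving vehicle alone.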

[17] = at 5.0 µM (retest, dose inferred, filed as 0.5)
[18] = at 50.0 µM (retest, dose inferred, filed as 5.0)

Measured: growth inhibition

Cc1ccc(S(=O)(=O)NCCSS(=O)(=O)c2ccc(C)cc2)cc1
active: [1]; at 33.0 µM 98% | [1]; at 100.0 µM 95% | [2]; at 33.0 µM 99% | [2]; at 100.0 µM 95% | [3]; at 33.0 µM 91% | [3]; at 100.0 µM 96% | [4]; at 33.0 µM 98% | [4]; at 100.0 µM 94% | [5]; at 33.0 µM 98% | [5]; [18] 95% | [5]; at 50.0 µM 88.7% | [5]; at 100.0 µM 93% | [6]; at 33.0 µM 98% | [6]; [18] 96% | [6]; at 50.0 µM 93% | [6]; at 100.0 µM 96% | [7]; at 33.0 µM 98% | [7]; at 100.0 µM 92% | [8]; [18] 95% | [8]; at 50.0 µM 91% | [9]; at 33.0 µM 96% | [9]; at 100.0 µM 93% | [10]; [18] 96% | [10]; at 50.0 µM 87.2% | [11]; at 33.0 µM 98% | [11]; [18] 97% | [11]; at 50.0 µM 88.8% | [11]; at 100.0 µM 94% | [12]; at 33.0 µM 97% | [12]; at 100.0 µM 94% | [13]; at 33.0 µM 98% | [13]; at 100.0 µM 94% | [14]; at 33.0 µM 99% | [14]; at 100.0 µM 96% | [15]; [18] 95% | [15]; at 50.0 µM 88.7% | [16]; at 33.0 µM 99% | [16]; at 100.0 µM 94%
inactive: [1]; at 1.2 µM 18% | [1]; at 3.7 µM 31% | [1]; at 11.0 µM 38% | [2]; at 1.2 µM 6% | [2]; at 3.7 µM 8% | [2]; at 11.0 µM 28% | [3]; at 1.2 µM -14% | [3]; at 3.7 µM 6% | [3]; at 11.0 µM 64% | [4]; at 1.2 µM -13% | [4]; at 3.7 µM -8% | [4]; at 11.0 µM 3% | [5]; at 1.2 µM 9% | [5]; at 3.7 µM 6% | [5]; [17] 36% | [5]; at 11.0 µM 17% | [6]; at 1.2 µM -2% | [6]; at 3.7 µM -13% | [6]; [17] -24% | [6]; at 11.0 µM 7% | [7]; at 1.2 µM -10% | [7]; at 3.7 µM -15% | [7]; at 11.0 µM -6% | [8]; [17] 7% | [9]; at 1.2 µM -29% | [9]; at 3.7 µM -16% | [9]; at 11.0 µM -6% | [10]; [17] 20% | [11]; at 1.2 µM -14% | [11]; at 3.7 µM -29% | [11]; [17] 30% | [11]; at 11.0 µM -4% | [12]; at 1.2 µM -14% | [12]; at 3.7 µM -17% | [12]; at 11.0 µM -1% | [13]; at 1.2 µM -27% | [13]; at 3.7 µM -34% | [13]; at 11.0 µM -14% | [14]; at 1.2 µM 20% | [14]; at 3.7 µM 21% | [14]; at 11.0 µM 45% | [15]; [17] 10% | [16]; at 1.2 µM -2% | [16]; at 3.7 µM 6% | [16]; at 11.0 µM 12%

Nc1ncncc1C(C1=C(O)COC1=O)C1=C(O)COC1=O
inactive: [1]; at 1.2 µM 2% | [1]; at 3.7 µM -1% | [1]; at 11.0 µM -1% | [1]; at 33.0 µM -2% | [1]; at 100.0 µM 0% | [2]; at 1.2 µM 1% | [2]; at 3.7 µM 4% | [2]; at 11.0 µM -3% | [2]; at 33.0 µM 0% | [2]; at 100.0 µM 1% | [3]; at 1.2 µM 6% | [3]; at 3.7 µM 10% | [3]; at 11.0 µM 10% | [3]; at 33.0 µM 6% | [3]; at 100.0 µM 2% | [4]; at 1.2 µM -2% | [4]; at 3.7 µM -4% | [4]; at 11.0 µM -6% | [4]; at 33.0 µM -2% | [4]; at 100.0 µM -2% | [5]; at 1.2 µM 2% | [5]; at 3.7 µM 2% | [5]; [17] -10% | [5]; at 11.0 µM -2% | [5]; at 33.0 µM 0% | [5]; [18] 15% | [5]; at 50.0 µM 8.05% | [5]; at 100.0 µM 1% | [6]; at 1.2 µM 4% | [6]; at 3.7 µM 7% | [6]; [17] -15% | [6]; at 11.0 µM 8% | [6]; at 33.0 µM 8% | [6]; [18] -16% | [6]; at 50.0 µM 5.95% | [6]; at 100.0 µM 0% | [7]; at 1.2 µM -2% | [7]; at 3.7 µM -4% | [7]; at 11.0 µM -2% | [7]; at 33.0 µM -5% | [7]; at 100.0 µM -2% | [8]; [17] -10% | [8]; [18] 13% | [8]; at 50.0 µM 8% | [9]; at 1.2 µM -7% | [9]; at 3.7 µM -16% | [9]; at 11.0 µM -6% | [9]; at 33.0 µM -8% | [9]; at 100.0 µM -8% | [10]; [17] -5% | [10]; [18] 0% | [10]; at 50.0 µM 35.1% | [11]; at 1.2 µM -2% | [11]; at 3.7 µM -1% | [11]; [17] 1% | [11]; at 11.0 µM -1% | [11]; at 33.0 µM -2% | [11]; [18] 19% | [11]; at 50.0 µM -6.55% | [11]; at 100.0 µM -8% | [12]; at 1.2 µM 1% | [12]; at 3.7 µM 1% | [12]; at 11.0 µM -1% | [12]; at 33.0 µM 0% | [12]; at 100.0 µM 1% | [13]; at 1.2 µM 4% | [13]; at 3.7 µM 1% | [13]; at 11.0 µM 3% | [13]; at 33.0 µM 3% | [13]; at 100.0 µM 0% | [14]; at 1.2 µM 3% | [14]; at 3.7 µM 3% | [14]; at 11.0 µM 3% | [14]; at 33.0 µM 2% | [14]; at 100.0 µM -1% | [15]; [17] 2% | [15]; [18] 57% | [15]; at 50.0 µM 4.8%
